{"source": "PubChem BioAssay AID652126", "about": "(The Scripps Research Institute Molecular Screening Center, 2013)", "note": "Out of some 370,000 compounds screened, about 3,700 (1%) were called active. Only a selection was taken, and actives are over-represented in it overall. Values without a mark were called inactive.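 Rule for the calls: active = activation above the mean over all tested compounds plus 3 SD (cut at about 0.9% in these data); inactive = the rest.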"}
{"tested_on": "Nuclear hormone receptor DAF-12 (Strongyloides stercoralis)", "assay": "S. stercoralis DAF-12 nuclear receptor activators, primary screen, cell-based, luminescence, HEK293, GRIP1 co-expression, lit1-tk-luc (AID 652126);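 note: 0% = DMSO-only wells and 100% = 3 µM delta7-dafachronic acid wells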", "conditions": "HEK293 ssDAF-12/GRIP1 lit1-tk-luc reporter, at 6.8 µM, stronger effect = higher value, % of 3 µM dafachronic acid response"}
{"compound": "COCCNc1nc(N)c([N+](=O)[O-])c(NCCO)n1", "activation": "-1.31%"}
{"compound": "CCN(CC)CC(=O)Nc1sc2c(c1C(=O)c1ccccc1C)CCC2", "activation": "-1.11%"}
{"compound": "Cc1nn(CCOc2ccccc2)c(=O)n1-c1ccccc1F", "activation": "1.79% (active)"}
{"compound": "CN(Cc1ccccc1)C(=O)COC(=O)/C=C/c1ccc2c(c1)OCO2", "activation": "-0.82%"}
{"compound": "COc1ccc(NC2=CC(=S)NC(C)(C)C2)cc1", "activation": "-0.87%"}
{"compound": "COc1ccccc1C(=O)NCCC(=O)NC1=NCCS1", "activation": "-0.76%"}
{"compound": "CC(c1ccccn1)N(C)C(=O)c1ccc2nc(Cc3cccc(Cl)c3)oc2c1", "note": "(centres undefined)", "activation": "0.07%"}
{"compound": "CCC(C)(C)NC(=O)CN(C(=O)CCC(=O)Nc1nccs1)c1ccc2c(c1)OCO2", "activation": "1.27% (active)"}
{"compound": "CS(=O)(=O)c1ccccc1C(=O)Nc1ccc2sccc2c1", "activation": "-1.02%"}
{"compound": "O=C(CSc1nnc(-c2ccccn2)n1-c1ccc(Cl)cc1)Nc1ccccc1-c1ccccc1", "activation": "-1.33%"}
{"compound": "C=CCn1c(SCC(N)=O)nnc1-c1ccccc1OC", "activation": "-0.81%"}
{"compound": "O=C(OCc1cn(-c2ccc(Cl)c(Cl)c2)nn1)c1ccccc1Cl", "activation": "-1.04%"}
{"compound": "COC(=O)CCc1sc(Nc2ccc(Br)cc2)nc1-c1ccc(OC)cc1", "activation": "-1.64%"}
{"compound": "O=c1c2c(nc3cc(-c4cccc(Cl)c4)[nH]n13)CCCC2", "activation": "1.57% (active)"}
{"compound": "O=C(NC1CCCC1)C1CSCCS(=O)(=O)N1Cc1ccccc1", "note": "(centres undefined)", "activation": "-1.05%"}
{"compound": "CCC(C)C(=O)Nc1cc([N+](=O)[O-])ccc1Cl", "note": "(centres undefined)", "activation": "-1.16%"}
{"compound": "C#CCNC(=O)C[C@H]1C[C@@]2(C(=O)OC)C(=C[C@H](C(C)C)O[C@@H]2C2CC2)N(Cc2ccco2)C1=O", "activation": "-1.02%"}
{"compound": "O=C(CCl)NC1CCCCN(Cc2cccc(C(F)(F)F)c2)C1=O", "note": "(centres undefined)", "activation": "-1.24%"}
{"compound": "C[C@@H]1ON(C)[C@H]2C[C@H]3c4[nH]c5cccc(-c6ccc7c(c6)OCO7)c5c4CCN3C[C@@H]12", "activation": "-0.56%"}
{"compound": "c1ccc(-c2csc(N3CCc4ccccc4C3)n2)cc1", "activation": "0.8%"}
{"compound": "C=CCN1[C@@H](Cc2ccccc2)COc2cccc(N3CCSCC3)c2S1(=O)=O", "activation": "-1.93%"}
{"compound": "COc1ccc(Nc2nc(-c3ccccc3)cs2)cc1", "activation": "4.09% (active)"}
{"compound": "Cc1ccc(Cn2cc(CN3[C@@H](CC(C)C)COc4ccc(Cl)cc4S3(=O)=O)nn2)cc1", "activation": "-1.11%"}
{"compound": "Cc1cccc(N2CCN(C(=O)C3CCN(S(=O)(=O)c4cnc[nH]4)CC3)CC2)c1C", "activation": "-0.57%"}
